Compounds without any hit were thinned out: in the full panel of roughly 83,000, 20% have a hit.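 Single-dose data. Exposure time 48 hours. Values below 10 considered active.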 The source made the active and inactive calls.
Assays:
Assay in all cases: NCI-60 one-dose screen, 48 h (100 = growth as untreated, 0 = no growth, -100 = all killed)
Conditions in all cases: 10 µM unless noted
NCI-H23 lung = test system: NCI-H23 lung
NCI-H226 lung = test system: NCI-H226 lung
NCI-H322M lung = test system: NCI-H322M lung
HOP-62 NSCLC = test system: HOP-62 NSCLC
NCI-H460 lung = test system: NCI-H460 lung
HOP-92 NSCLC = test system: HOP-92 NSCLC
NCI-H522 lung = test system: NCI-H522 lung
A549/ATCC NSCLC = test system: A549/ATCC NSCLC
786-0 renal = test system: 786-0 renal
COLO 205 colon = test system: COLO 205 colon
DU-145 prostate = test system: DU-145 prostate
K-562 leukemia = test system: K-562 leukemia
MALME-3M melanoma = test system: MALME-3M melanoma
MDA-MB-231 breast = test system: MDA-MB-231 breast
RXF 393 renal = test system: RXF 393 renal
SF-268 CNS = test system: SF-268 CNS
SF-295 CNS = test system: SF-295 CNS
SF-539 CNS = test system: SF-539 CNS
UACC-257 melanoma = test system: UACC-257 melanoma
M14 melanoma = test system: M14 melanoma

Measured: growth

COc1ccc(-n2c(-c3ccccc3)c(-c3ccccc3)c3c(SCC(=O)N/N=C/c4ccc(Cl)cc4)ncnc32)cc1
inactive: NCI-H23 lung 68.2% | NCI-H226 lung 76.6% | NCI-H322M lung 97.2% | HOP-62 NSCLC 85.5% | NCI-H460 lung 102% | HOP-92 NSCLC 66.8% | NCI-H522 lung 83.5% | A549/ATCC NSCLC 93.1% | 786-0 renal 92.5% | COLO 205 colon 104% | DU-145 prostate 95.4% | K-562 leukemia 80.7% | MALME-3M melanoma 107% | MDA-MB-231 breast 82.1% | RXF 393 renal 97.3% | SF-268 CNS 88.5% | SF-295 CNS 92.9% | SF-539 CNS 93.8% | UACC-257 melanoma 95.1% | M14 melanoma 99.5%

CC(C)(C)n1cc(-c2ccnc(NCCNS(=O)(=O)c3ccc(C(F)(F)F)cc3)c2)c(-c2cccc(O)c2)n1
inactive: NCI-H23 lung 55.8% | NCI-H226 lung 67.2% | NCI-H322M lung 74.9% | HOP-62 NSCLC 71.5% | NCI-H460 lung 21.2% | HOP-92 NSCLC 35.4% | NCI-H522 lung 49% | A549/ATCC NSCLC 41.1% | 786-0 renal 33.9% | DU-145 prostate 75.7% | MALME-3M melanoma 42.3% | MDA-MB-231 breast 46% | RXF 393 renal 37% | SF-268 CNS 56.6% | SF-295 CNS 44.3% | SF-539 CNS 54% | UACC-257 melanoma 47.2% | M14 melanoma 44.7%
active: COLO 205 colon -33.8% | K-562 leukemia 7.42%

Fc1ccc(-c2nc(-c3nc4ncccc4[nH]3)cc3c2[nH]c2ccccc23)cc1F
inactive: NCI-H23 lung 67.2% | NCI-H226 lung 88.5% | NCI-H322M lung 64.7% | HOP-62 NSCLC 78.6% | NCI-H460 lung 91.1% | HOP-92 NSCLC 70.2% | NCI-H522 lung 58.3% | A549/ATCC NSCLC 59% | 786-0 renal 95.2% | COLO 205 colon 96.9% | DU-145 prostate 49% | K-562 leukemia 78.5% | MALME-3M melanoma 78.5% | MDA-MB-231 breast 53.9% | RXF 393 renal 73.1% | SF-268 CNS 71.1% | SF-295 CNS 86.9% | SF-539 CNS 79.6% | UACC-257 melanoma 92.2% | M14 melanoma 78.8%

COc1ccc(/C=C2\Oc3cc(OCCCN4CCCC4)ccc3C2=O)c(OC)c1
active: K-562 leukemia -30.4%
inactive: NCI-H23 lung 87.9% | NCI-H226 lung 96.4% | NCI-H322M lung 94.6% | HOP-62 NSCLC 101% | NCI-H460 lung 23.5% | HOP-92 NSCLC 83.8% | NCI-H522 lung 75% | A549/ATCC NSCLC 80.5% | 786-0 renal 89.4% | COLO 205 colon 92.8% | DU-145 prostate 71.2% | MALME-3M melanoma 106% | MDA-MB-231 breast 78.8% | RXF 393 renal 77.3% | SF-268 CNS 87.3% | SF-295 CNS 99.8% | SF-539 CNS 51.6% | UACC-257 melanoma 103% | M14 melanoma 67.7%

OCc1ncc(-c2ccccc2)s1
inactive: NCI-H23 lung 93.1% | NCI-H226 lung 125% | NCI-H322M lung 173% | HOP-62 NSCLC 96.9% | NCI-H460 lung 102% | HOP-92 NSCLC 91.3% | NCI-H522 lung 97.5% | A549/ATCC NSCLC 110% | 786-0 renal 60% | COLO 205 colon 114% | DU-145 prostate 107% | K-562 leukemia 93.2% | MALME-3M melanoma 94.2% | MDA-MB-231 breast 113% | RXF 393 renal 122% | SF-268 CNS 99.8% | SF-295 CNS 106% | SF-539 CNS 98.1% | UACC-257 melanoma 105% | M14 melanoma 93.9%

O=[N+]([O-])c1ccc(C(c2ccccc2)c2ccccc2)cc1
inactive: NCI-H23 lung 89.6% | NCI-H226 lung 100% | NCI-H322M lung 78% | HOP-62 NSCLC 102% | NCI-H460 lung 94% | HOP-92 NSCLC 85.9% | NCI-H522 lung 87% | A549/ATCC NSCLC 91.5% | 786-0 renal 99.4% | COLO 205 colon 92.6% | DU-145 prostate 105% | K-562 leukemia 91.9% | MALME-3M melanoma 107% | MDA-MB-231 breast 86.3% | RXF 393 renal 100% | SF-268 CNS 98.7% | SF-295 CNS 88.7% | SF-539 CNS 104% | UACC-257 melanoma 96.9% | M14 melanoma 105%

CN(C)c1cccc2c(S(=O)(=O)/N=C(\N)Nc3nc4ccccc4s3)cccc12
inactive: NCI-H23 lung 66.6% | NCI-H226 lung 69.8% | NCI-H322M lung 83.4% | HOP-62 NSCLC 40.6% | NCI-H460 lung 30.3% | HOP-92 NSCLC 60.2% | NCI-H522 lung 30.1% | A549/ATCC NSCLC 52.3% | 786-0 renal 77.6% | COLO 205 colon 85.6% | DU-145 prostate 96% | K-562 leukemia 21.9% | MALME-3M melanoma 73.7% | MDA-MB-231 breast 68.3% | RXF 393 renal 54.6% | SF-268 CNS 69.7% | SF-295 CNS 33.6% | SF-539 CNS 52.4% | UACC-257 melanoma 78.3% | M14 melanoma 45.3%

CCN(CC)CCC(CNc1ccnc2cc(Cl)ccc12)c1ccc(Cl)cc1 (stereo not given)
inactive: NCI-H23 lung 48.6% | NCI-H226 lung 14.4% | NCI-H322M lung 34.6% | A549/ATCC NSCLC 12.3% | DU-145 prostate 67.7%
active: HOP-62 NSCLC 6.58% | NCI-H460 lung -12.4% | HOP-92 NSCLC -39.9% | NCI-H522 lung -59.1% | 786-0 renal -59.1% | COLO 205 colon -97.7% | K-562 leukemia -53.9% | MALME-3M melanoma -83.1% | MDA-MB-231 breast -32.1% | RXF 393 renal -90.4% | SF-268 CNS -8.09% | SF-295 CNS -75.4% | SF-539 CNS -78.2% | UACC-257 melanoma -79.4% | M14 melanoma -80.2%

COc1ccc(-c2cc(-c3ccccc3)nc(SCCCC(=O)NO)n2)cc1OC
inactive: NCI-H226 lung 10.4% | NCI-H322M lung 17.1% | COLO 205 colon 23.7% | SF-539 CNS 14.8%
active: NCI-H23 lung -2.44% | HOP-62 NSCLC 5.03% | NCI-H460 lung 1.88% | HOP-92 NSCLC -10.6% | NCI-H522 lung -22.8% | A549/ATCC NSCLC -17.1% | 786-0 renal 0.761% | DU-145 prostate 1.4% | K-562 leukemia 3.02% | MALME-3M melanoma -3.72% | MDA-MB-231 breast 6.56% | RXF 393 renal -21.1% | SF-268 CNS -19.2% | SF-295 CNS -0.804% | UACC-257 melanoma -18.2% | M14 melanoma -4.14%

COc1cc(C2C3=C(COC3=O)Nc3cc4c(cc32)CCC4)cc2c1OCO2 (stereo not given)
inactive: NCI-H23 lung 19.6% | NCI-H226 lung 31.9% | NCI-H322M lung 50.7% | HOP-62 NSCLC 35.5% | HOP-92 NSCLC 41.1% | A549/ATCC NSCLC 18.7% | 786-0 renal 18.1% | K-562 leukemia 14.1% | MALME-3M melanoma 60% | MDA-MB-231 breast 20.8% | RXF 393 renal 30.4% | SF-268 CNS 27.9% | SF-539 CNS 10.2% | UACC-257 melanoma 73.1% | M14 melanoma 12%
active: NCI-H460 lung 7.05% | NCI-H522 lung -3.96% | COLO 205 colon -63.1% | DU-145 prostate -0.3% | SF-295 CNS 6.57%

CC1(c2ccc(Cl)cc2)OC(=O)CC(=O)O1
inactive: NCI-H23 lung 95.9% | NCI-H226 lung 104% | NCI-H322M lung 109% | HOP-62 NSCLC 102% | NCI-H460 lung 110% | HOP-92 NSCLC 103% | NCI-H522 lung 90.1% | A549/ATCC NSCLC 99.1% | 786-0 renal 111% | COLO 205 colon 109% | DU-145 prostate 108% | K-562 leukemia 113% | MALME-3M melanoma 89% | MDA-MB-231 breast 98.2% | RXF 393 renal 113% | SF-268 CNS 100% | SF-295 CNS 120% | SF-539 CNS 102% | UACC-257 melanoma 109% | M14 melanoma 101%

COc1cc(NC(N)=NCCC(C)(C)c2ccc(C(F)(F)F)cc2)ncc1C#N
active: NCI-H23 lung 6.42% | NCI-H460 lung 6.06% | HOP-92 NSCLC -3.76% | COLO 205 colon -83.6% | K-562 leukemia -18.1% | MALME-3M melanoma -77.9% | UACC-257 melanoma -0.602% | M14 melanoma -73.7%
inactive: NCI-H226 lung 55.5% | NCI-H322M lung 36.1% | HOP-62 NSCLC 54.5% | NCI-H522 lung 16.8% | A549/ATCC NSCLC 27.2% | 786-0 renal 36% | DU-145 prostate 39.6% | MDA-MB-231 breast 26% | RXF 393 renal 33.4% | SF-268 CNS 44.1% | SF-295 CNS 25.9% | SF-539 CNS 61.1%

O=S(=O)(CC(O)(c1ccccc1)c1ccccc1)CC(O)(c1ccccc1)c1ccccc1
active: SF-539 CNS 2.42%
inactive: NCI-H23 lung 88.3% | NCI-H226 lung 84.1% | NCI-H322M lung 59.3% | HOP-62 NSCLC 68.8% | NCI-H460 lung 77.6% | HOP-92 NSCLC 86.7% | NCI-H522 lung 108% | A549/ATCC NSCLC 94.1% | 786-0 renal 90.2% | COLO 205 colon 90.2% | DU-145 prostate 74.6% | K-562 leukemia 75.8% | MALME-3M melanoma 61.8% | MDA-MB-231 breast 71.2% | RXF 393 renal 93.4% | SF-268 CNS 85.3% | SF-295 CNS 74.8% | UACC-257 melanoma 102% | M14 melanoma 95.2%

O=C(c1c[nH]c(=O)c(-c2ccccc2)c1)c1ccccc1O
inactive: NCI-H23 lung 91.7% | NCI-H226 lung 88.7% | NCI-H322M lung 82.7% | HOP-62 NSCLC 86.3% | NCI-H460 lung 96.1% | HOP-92 NSCLC 70.2% | NCI-H522 lung 87.2% | A549/ATCC NSCLC 93.5% | 786-0 renal 88.2% | COLO 205 colon 98.1% | DU-145 prostate 99.7% | K-562 leukemia 78.4% | MALME-3M melanoma 92.5% | MDA-MB-231 breast 98.5% | RXF 393 renal 82.1% | SF-268 CNS 91.5% | SF-295 CNS 92.2% | SF-539 CNS 108% | UACC-257 melanoma 85.7% | M14 melanoma 105%

COc1ccc(C(=O)N2NC(=O)/C(=C/c3ccccc3F)N=C2c2ccccc2)cc1
inactive: NCI-H23 lung 93.5% | NCI-H226 lung 104% | NCI-H322M lung 110% | HOP-62 NSCLC 108% | NCI-H460 lung 106% | HOP-92 NSCLC 96.8% | NCI-H522 lung 102% | A549/ATCC NSCLC 96.2% | 786-0 renal 102% | COLO 205 colon 122% | DU-145 prostate 115% | K-562 leukemia 104% | MALME-3M melanoma 109% | MDA-MB-231 breast 106% | RXF 393 renal 106% | SF-268 CNS 105% | SF-295 CNS 101% | SF-539 CNS 131% | UACC-257 melanoma 99.7% | M14 melanoma 111%

— PubChem BioAssay (NCI)
